Where “and” joins values, the source holds several entries; their conditions need not be identical. Equal values may be shown once. Inconclusive results are not listed. Where a call stands in place of a potency, no number is given. Where a structure was tested more than once in an assay, its records may differ in their call. Calls of active or inactive are those of the source. Unless noted, the call rests on the fitted dose curve; in most records, active means well fitted curve in the direction sought with a large enough effect in the repeat runs; inconclusive means weak or mixed curves; inactive means no such curve, though single readings can be large; an effect the other way counts as inactive or inconclusive.
Tests used:
[1] = qHTS assay to identify small molecule agonists of the vitamin D receptor (VDR) signaling pathway - cell viability counter screen (AID 743224); further: series mostly up to about 63 µM; nearly all actives have a fitted effect of over 50% in size
Outline: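 VDR-bla cells, 4 h after plating, exposed to compounds for 16 h at 37C; viability then read in the same wells as CellTiter-Glo luminescence after 30 min at room temperature, following the bla FRET read.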

[2] = qHTS assay to identify small molecule antagonists of the vitamin D receptor (VDR) signaling pathway - cell viability counter screen (AID 743225); further: nearly all actives have a fitted effect of over 50% in size
Outline: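 In this counter screen, VDR-bla HEK 293T cells receive test compound plus 3 nM final calcitriol for 16 h at 37C. Room-temperature steps of 2 h with the beta-lactamase substrate, then 30 min with CellTiter-Glo, precede the luminescence read.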

[3] = qHTS assay to identify small molecule agonists of the NFkB signaling pathway (AID 1159509; active means well fitted curve in the direction sought with a large enough effect in the signal ratio in the repeat runs, not every such curve was filed as active; the % refers to the signal ratio; further: series mostly up to about 61 µM)
Outline: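 NFkB-bla ME-180 cells with a beta-lactamase reporter under an NF-kB response element were plated overnight, treated with compounds in DMSO for 5 hr at 37 C, then loaded with FRET substrate for 1.5 hr at room temperature.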

[4] = qHTS assay to identify small molecule agonists of the NFkB signaling pathway - cell viability counter screen (AID 1159515; calls by dose curve; further: series mostly up to about 61 µM; nearly all actives have a fitted effect of over 55% in size)
Outline: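 NFkB-bla ME-180 cells, 2,000/well, plated overnight at 37 C; compound added for 5 hr at 37 C. Viability read in the same wells as the bla reporter, by CellTiter-Glo luminescence after 30 min at room temperature.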

[5] = qHTS assay to identify small molecule agonists of the endoplasmic reticulum stress response signaling pathway - cell viability counter screen (AID 1159517; calls by dose curve;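 further: HeLa cells carrying an ER stress response element beta-lactamase reporter; series mostly up to about 61 µM; nearly all actives have a fitted effect of over 50% in size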)
Outline: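 Counter-screen wells were identical to the reporter wells. Cells were plated at 1,500 per well and dosed for 5 hr, then read for luminescence 30 min after CellTiter-Glo addition.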

[6] = qHTS assay to identify small molecule antagonists of the retinoid-related orphan receptor gamma (ROR-gamma) signaling pathway - cell viability counter screen (AID 1159520); further: nearly all actives have a fitted effect of over 50% in size
Outline: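 Tet-on ROR gamma CHO cells were given compounds for 2 hr, then doxycycline hyclate at 1 uM final, and incubated 16 hr at 37 C. Viability was measured as ATP content by CellTiter-Glo luminescence.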

[7] = biological target: Nuclear receptor ROR-gamma (Homo sapiens) (UniProt P51449); experiment: qHTS assay to identify small molecule antagonists of the retinoid-related orphan receptor gamma (ROR-gamma) signaling pathway (AID 1159521; further: nearly all actives have a fitted effect of over 50% in size; further: potency means the concentration at half of the fitted maximal effect)
Outline: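 Screening format: cell-based luciferase reporter in CHO cells with doxycycline-inducible RORγ. Compound pre-exposure lasts 2 h, doxycycline is 1 uM final, induction runs 16 h at 37 C, and ONE-Glo luminescence is read.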

[8] = qHTS assay to identify small molecule agonists of the AP-1 signaling pathway - cell viability counter screen (AID 1159525; calls by dose curve; further: nearly all actives have a fitted effect of over 55% in size)
Outline: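 AP-1-bla ME-180 cells in Opti-MEM with 0.5% dialyzed FBS, compound exposure 5 h at 37 C in 15-point titration. Viability read in the same wells as ATP content by CellTiter-Glo luminescence, normalised to tetra-n-octylammonium bromide and DMSO controls.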

[9] = qHTS assay to identify small molecule agonists of the AP-1 signaling pathway (AID 1159526; calls by dose curve; further: potency means the concentration at half of the fitted maximal effect)
[10] = biological target: Retinoic acid receptor RXR-alpha (Homo sapiens) (UniProt P19793); experiment: qHTS assay to identify small molecule agonists of the RXR signaling pathway (AID 1159527; calls by dose curve; further: nearly all actives have a fitted effect of over 35% in size; further: potency means the concentration at half of the fitted maximal effect)
Outline: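 Fluorescence ratio readout (460 vs 530 nm) from GeneBLAzer RXR-alpha HEK 293T cells after 16 hr compound treatment; cells seeded 5 hr beforehand in low-serum, charcoal-stripped medium.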

[11] = qHTS assay to identify small molecule agonists of the RXR signaling pathway - cell viability counter screen (AID 1159529)
Outline: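 Viability read-out for the RXR-alpha agonist qHTS: luminescent CellTiter-Glo signal after 30 min at RT. HEK 293T bla reporter cells, 2% charcoal-stripped FBS, 16 hr compound incubation; tetraoctyl ammonium bromide as cytotoxic control.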

[12] = qHTS assay to identify small molecule antagonists of the retinoid acid receptor (RAR) signaling pathway - cell viability counter screen (AID 1159551); further: nearly all actives have a fitted effect of over 35% in size
Outline: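 C3RL4 RARE-luciferase cells, 1,000/well, incubated overnight, then dosed with compound plus 1 uM retinol (final). After 6 hr at 37 C, viability read by CellTiter-Glo ATP luminescence following 30 min at room temperature.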

[13] = qHTS assay to identify small molecule antagonists of the retinoic acid receptor (RAR) signaling pathway (AID 1159552; further: nearly all actives have a fitted effect of over 50% in size)
Outline: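 Using a RARE-driven luciferase construct in C3RL4 cells, retinol at 1 uM final provided the agonist stimulus while compounds were co-applied. After 6 hours at 37 C, luminescence was recorded to flag inhibitors of retinol signaling.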

[14] = qHTS assay to identify small molecule agonists of the retinoic acid receptor (RAR) signaling pathway (AID 1159553); further: potency means the concentration at half of the fitted maximal effect
Outline: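 C3RL4 RARE-luciferase cells were seeded at 1,000/well and grown overnight at 37 C, then exposed to compounds for 6 hr at 37 C, 5% CO2. Luciferase reagent was added and luminescence was read after 30 min at room temperature.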

[15] = qHTS assay to identify small molecule agonists of the endoplasmic reticulum stress response signaling pathway (AID 1159516; active means well fitted activation curve with a large enough effect in the signal ratio in the repeat runs, not every such curve was filed as active; the % refers to the signal ratio)
Outline: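 CellSensor ESRE-bla HeLa cells, 1,500 per well, plated overnight, then exposed to compounds for 5 hr at 37 C. Beta-lactamase reporter read with LiveBLAzer B/G FRET substrate after 2 hr at room temperature, 405 nm excitation, 460 and 530 nm emission.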

[16] = qHTS assay to identify small molecule antagonists of the estrogen related receptor signaling pathway with the pleiotropic PPARgamma coactivator (PGC) cell viability counter screen (AID 1224822;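 further: series mostly up to about 46 µM; viability read after 17.5 h compound exposure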)
Outline: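 PGC/ERR cells rested 6 h, then compound-treated 17.5 h at 37 C. CellTiter-Fluor added for 30 min at 37 C, viability measured by fluorescence intensity.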

Chain of Retinoic acid receptor RXR-alpha (Homo sapiens) (P19793 whole entry, looked up): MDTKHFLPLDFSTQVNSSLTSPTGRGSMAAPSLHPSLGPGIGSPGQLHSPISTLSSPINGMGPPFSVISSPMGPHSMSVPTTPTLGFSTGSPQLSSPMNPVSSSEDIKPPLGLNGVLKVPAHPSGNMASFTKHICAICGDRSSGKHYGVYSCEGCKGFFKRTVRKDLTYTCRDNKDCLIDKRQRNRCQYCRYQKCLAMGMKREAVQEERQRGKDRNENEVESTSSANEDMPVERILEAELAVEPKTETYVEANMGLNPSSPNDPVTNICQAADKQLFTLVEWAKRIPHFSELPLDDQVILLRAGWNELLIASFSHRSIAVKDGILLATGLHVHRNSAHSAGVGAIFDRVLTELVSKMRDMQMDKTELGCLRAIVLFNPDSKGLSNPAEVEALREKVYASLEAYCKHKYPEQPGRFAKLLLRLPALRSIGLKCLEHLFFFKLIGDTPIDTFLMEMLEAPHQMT

SMILES | Potency [1] | outcome [2] | outcome [3] | outcome [4] | Potency [5] | outcome [6] | Potency [7] | outcome [8] | Potency [9] | Potency [10] | Potency [11] | outcome [12] | Potency [13] | Potency [14] | outcome [15] | outcome [16]
CC(=O)CCC(C)C | inactive | inactive | inactive | inactive | inactive | inactive | inactive | inactive | inactive | inactive | inactive | inactive | inactive | inactive | – | –
CCCCOCCOCCOC(C)=O | inactive | – | inactive | inactive | – | inactive | – | inactive | inactive | inactive | inactive | inactive | inactive | inactive | inactive | –
C[C@]12C=CC(=O)C=C1CC[C@@H]1[C@@H]2C(=O)C[C@@]2(C)[C@H]1CC[C@]2(O)C(=O)CO | inactive | inactive | inactive | inactive | – | inactive | – | inactive | inactive | inactive | inactive | inactive | inactive | inactive | inactive | –
Nc1cccc(N)c1 | inactive | – | inactive | inactive | inactive | inactive | inactive | inactive | inactive | inactive | inactive | inactive | inactive | inactive | – | –
COCC(C)N (configuration not stated) | inactive | – | inactive | inactive | – | inactive | – | inactive | inactive | inactive | inactive | inactive | inactive | inactive | – | –
CN/C(=C\[N+](=O)[O-])NCCSCc1ccc(CN(C)C)o1 | inactive | inactive | inactive | inactive | – | inactive | inactive | inactive | inactive | inactive | inactive | inactive | inactive | inactive | – | inactive
Nc1ccc(N=Nc2ccccc2)c(N)n1 | inactive | inactive | inactive | inactive | – | inactive | – | inactive | inactive | inactive | inactive | inactive | inactive | 1.23 µM (active) and 969 nM (active) and 2.37 µM (active) | – | –
COc1ccccc1O | inactive | inactive | inactive | inactive | inactive | inactive | – | inactive | inactive | inactive | inactive | inactive | – | – | – | inactive
CCN1CCCC1=O | inactive | inactive | inactive | inactive | inactive | inactive | – | inactive | inactive | inactive | inactive | inactive | inactive | inactive | – | –
CC(=O)Oc1ccccc1C(=O)O | inactive | inactive | inactive | inactive | inactive | inactive | – | inactive | inactive | inactive | inactive | inactive | inactive | inactive | – | inactive
Oc1cccc(O)c1 | inactive | – | inactive | inactive | – | inactive | – | inactive | inactive | – | inactive | inactive | inactive | inactive | – | –
CCCCCCCCCCCCCCCCCC(=O)OCC(O)CO (configuration not stated) | inactive | inactive | inactive | inactive | – | inactive | – | inactive | inactive | inactive | inactive | inactive | inactive | inactive | – | –
CC(=O)/C=C/C1=C(C)CCCC1(C)C | inactive | inactive | – | inactive | – | inactive | – | inactive | inactive | inactive | inactive | inactive | – | – | – | –
COc1ccccc1NC(=O)CC(C)=O | inactive | inactive | inactive | inactive | – | inactive | – | inactive | inactive | inactive | inactive | inactive | inactive | inactive | – | –
O=C(O)CCCCC1CCSS1 (configuration not stated) | inactive | inactive | inactive | inactive | inactive | inactive | inactive | inactive | 27.5 µM (active) and inactive | inactive | inactive | inactive | – | – | – | –
Cc1ccc(O)c(-n2nc3ccccc3n2)c1 | inactive | inactive | inactive | inactive | inactive | inactive | inactive | inactive | inactive | inactive | inactive | – | inactive | 1.52 µM (active) and 1.93 µM (active) and 2.98 µM (active) | – | –
OC[C@@H](O)[C@@H](O)[C@H](O)[C@H](O)CO | inactive | inactive | inactive | inactive | inactive | inactive | – | inactive | inactive | inactive | inactive | inactive | inactive | inactive | – | –
CCc1cc(C(N)=S)ccn1 | inactive | – | inactive | inactive | – | inactive | – | inactive | inactive | inactive | inactive | inactive | inactive | inactive | – | –
CC1(C)O[C@@H]2[C@@H](CO[C@@]3(COS(N)(=O)=O)OC(C)(C)O[C@@H]23)O1 | inactive | – | inactive | inactive | inactive | inactive | – | inactive | inactive | 17.4 µM (active) and inactive | inactive | inactive | inactive | inactive | – | –
C[C@]12C[C@H](O)[C@H]3[C@@H](CCC4=CC(=O)CC[C@@]43C)[C@@H]1CC[C@@H]2C(=O)CO | inactive | inactive | inactive | inactive | – | inactive | 48.6 µM (active) and inactive | inactive | inactive | inactive | inactive | inactive | inactive | inactive | – | inactive
C/C=C/c1ccc(O)c(OC)c1 | inactive | – | – | inactive | inactive | inactive | – | inactive | inactive | inactive | inactive | inactive | inactive | inactive | – | –

— PubChem BioAssay (Tox21)
